Reference: PubChem BioAssay (Tox21)
Inconclusive results are not listed. Activity calls are given as the source filed them. Unless noted, the call rests on the fitted dose curve; in most records, active means well fitted curve in the direction sought with a large enough effect in the repeat runs; inconclusive means weak or mixed curves; inactive means no such curve, though single readings can be large; an effect the other way counts as inactive or inconclusive.

How the values were obtained:
[1] = qHTS assay to identify small molecule agonists of the RXR signaling pathway - cell viability counter screen (AID 1159529);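 further: HEK 293T cells carrying an RXR-alpha UAS beta-lactamase reporter; nearly all actives have a fitted effect of over 50% in size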
How it was run: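 Steps: seed RXR-alpha-UAS-bla HEK 293T cells in assay medium containing 2% charcoal-stripped FBS; incubate 5 hr; add compounds in DMSO; incubate 16 hr at 37 C; after the bla read, add CellTiter-Glo and read luminescence at 30 min.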

[2] = qHTS assay to identify small molecule antagonists of the retinoid acid receptor (RAR) signaling pathway - cell viability counter screen (AID 1159551); further: nearly all actives have a fitted effect of over 35% in size
How it was run: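 C3RL4 RARE-luciferase cells, 1,000/well, incubated overnight, then dosed with compound plus 1 uM retinol (final). After 6 hr at 37 C, viability read by CellTiter-Glo ATP luminescence following 30 min at room temperature.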

[3] = qHTS assay to identify small molecule antagonists of the retinoic acid receptor (RAR) signaling pathway (AID 1159552; further: nearly all actives have a fitted effect of over 50% in size)
How it was run: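 Retinol at 1 uM final stimulated RARE-luciferase expression in C3RL4 cells exposed to test compounds for 6 hr at 37 C. Reduced luminescence, read 30 min after detection reagent, indicated pathway antagonism.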

[4] = qHTS assay to identify small molecule agonists of the retinoic acid receptor (RAR) signaling pathway (AID 1159553); conditions: C3RL4 RARE luciferase reporter, agonist, 6 h; activation: at 73.3 µM (top of the series)
How it was run: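 C3RL4 RARE-luciferase cells were seeded at 1,000/well and grown overnight at 37 C, then exposed to compounds for 6 hr at 37 C, 5% CO2. Luciferase reagent was added and luminescence was read after 30 min at room temperature.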

[5] = biological target: Luciferin 4-monooxygenase (Photinus pyralis) (UniProt P08659); assay: qHTS assay to identify small molecule inhibitors of firefly luciferase (AID 1224835); further: nearly all actives have a fitted effect of over 25% in size
How it was run: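 Quantitative HTS format; KM concentrations of both substrates. Purified P. pyralis FLuc activity quantified from luminescence images.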

[6] = qHTS assay to identify small molecule agonists of the constitutive androstane receptor (CAR) signaling pathway - cell viability counter screen (AID 1224836); further: nearly all actives have a fitted effect of over 45% in size
How it was run: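 Cells were seeded and incubated 4 hrs. Compounds were added across 15 concentrations together with PK11195 at 0.75 uM final. Plates were incubated 23 hrs at 37 C. CellTiter-Fluor was added and fluorescence measured.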

[7] = qHTS assay to identify small molecule antagonists of the constitutive androstane receptor (CAR) signaling pathway - cell viability counter screen (AID 1224837); further: nearly all actives have a fitted effect of over 45% in size
How it was run: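 HepG2 cells stably carrying hCAR and CYP2B6-2.2kb reporter, stimulated with 50 nM CITCO and compounds at 15 concentrations for 23 h at 37 C. Viability measured by CellTiter-Fluor fluorescence.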

[8] = qHTS assay to identify small molecule antagonists of the estrogen related receptor signaling pathway with the pleiotropic PPARgamma coactivator (PGC) from Tox21 10K library - cell viability counter screen (AID 1224840; active means well fitted cell-killing curve with a large enough effect in the repeat runs, not every such curve was filed as active; further: nearly all actives have a fitted effect of over 40% in size)
How it was run: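 PGC/ERR cells (2,000/well) plated 6 h, then compound-treated for 17.5 h at 37 C. Viability measured by CellTiter-Fluor fluorescence after 30 min at 37 C, multiplexed with the pathway assay.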

[9] = biological target: Thyrotropin receptor (Homo sapiens) (UniProt P16473); assay: qHTS assay to identify small molecule agonists of the thyroid stimulating hormone receptor (TSHR) signaling pathway (AID 1224843; calls by dose curve; further: nearly all actives have a fitted effect of over 45% in size)
How it was run: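 Cell line HEK293 with TSHR; density 800/well. Exposure 30 min RT. Readout HTRF cAMP (cAMP-d2/anti-cAMP-cryptate), 1 h RT before reading.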

[10] = qHTS assay to identify small molecule agonists of the hypoxia (HIF-1) signaling pathway - cell viability counter screen (AID 1224844; calls by dose curve; further: nearly all actives have a fitted effect of over 50% in size)
How it was run: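 HRE-bla ME-180 cells, 2,000/well in 0.5% dialyzed FBS medium, treated 17 h at 37C with compounds. Viability read in the same wells as the bla reporter, by CellTiter-Glo luminescence after 30 min at room temperature.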

[11] = qHTS assay to identify small molecule agonists of H2AX (AID 1224845; active means well fitted activation curve with a large enough effect in the signal ratio in the repeat runs, not every such curve was filed as active; the % refers to the signal ratio)
How it was run: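 Wild-type CHO-K1 cells plated overnight, then exposed 3 hr at 37C to compounds at 15 concentrations (0.76% DMSO). Lysed, then HTRF anti-pH2AX(S139)-cryptate/anti-H2AX-d2 detection after 24 hr at room temperature; emissions 665 and 620 nm.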

[12] = qHTS assay to identify small molecule agonists of the hypoxia (HIF-1) signaling pathway (AID 1224846; active means well fitted activation curve with a large enough effect in the signal ratio in the repeat runs, not every such curve was filed as active; the % refers to the signal ratio)
How it was run: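 HRE-bla ME-180 beta-lactamase reporter cells in medium with 0.5% dialyzed FBS, pre-incubated 5 h then exposed to compounds 17 h at 37C, 5% CO2; reporter induction read with CCF4-AM FRET substrate.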

[13] = qHTS assay to identify small molecule agonists of H2AX - cell viability counter screen (AID 1224847; calls by dose curve; further: top concentration of the series differs between compounds; nearly all actives have a fitted effect of over 30% in size)
How it was run: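 Cytotoxicity counter screen in wild-type CHO-K1 cells: a 3 hr compound treatment at 37C across 15 concentrations, followed by CellTiter-Glo luminescence to gauge viable cells.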

[14] = qHTS assay to identify small molecule antagonists of the estrogen related receptor (ERR) signaling pathway from Tox21 library - cell viability counter screen (AID 1224834); further: nearly all actives have a fitted effect of over 30% in size
How it was run: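 ERR reporter cells, 2,000 per well, rested 6 h, then exposed to compound in DMSO for 17.5 hours at 37 C. Viability read as fluorescence after 30 min with CellTiter-Fluor.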

[15] = biological target: Nuclear receptor subfamily 1 group I member 3 (Homo sapiens) (UniProt Q14994); assay: qHTS assay to identify small molecule antagonists of the constitutive androstane receptor (CAR) signaling pathway (AID 1224838); further: nearly all actives have a fitted effect of over 40% in size
How it was run: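 HepG2 cells stably carrying hCAR and a CYP2B6-2.2kb luciferase reporter, seeded 4 hrs before compound (15 concentrations). Stimulated with 50 nM CITCO for 24 hr at 37 C. ONE-Glo luminescence read after 30 min at room temperature.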

[16] = biological target: Nuclear receptor subfamily 1 group I member 3 (Homo sapiens) (UniProt Q14994); assay: qHTS assay to identify small molecule agonists of the constitutive androstane receptor (CAR) signaling pathway (AID 1224839); further: nearly all actives have a fitted effect of over 15% in size
How it was run: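 Cells were plated and incubated 4 hrs, then dosed with compounds at 15 concentrations. PK11195 was added to 0.75 uM final. After 24 hrs at 37 C, luciferase luminescence was measured.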

[17] = qHTS assay to identify small molecule antagonists of the estrogen related receptor signaling pathway with the pleiotropic PPARgamma coactivator (PGC) from Tox21 10K library (AID 1224841; call rule not given here; further: actives are mostly falling curves and most rising ones were filed inactive; nearly all actives have a fitted effect of over 50% in size)
How it was run: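 PGC/ERR cell line, 2,000 cells/well, pre-incubated 6 hours at 37 C, then exposed to compounds for 18 hours at 37 C; luciferase read with One-Glo luminescence after 30 min at room temperature.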

[18] = qHTS assay to identify small molecule agonists of the estrogen related receptor signaling pathway with the pleiotropic PPARgamma coactivator (PGC) from Tox21 10K library (AID 1224842); further: nearly all actives have a fitted effect of over 15% in size
How it was run: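 PGC/ERR reporter cells (NTP line) were seeded 2,000 per well, rested 6 h at 37 C/5% CO2, then pin-dosed with compounds in DMSO for 18 h at 37 C; luciferase read by One-Glo luminescence after 30 min at room temperature.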

[19] = qHTS assay to identify small molecule antagonists of the estrogen related receptor (ERR) signaling pathway from Tox21 library (AID 1224848); further: nearly all actives have a fitted effect of over 50% in size
How it was run: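 Screening used an ERR reporter line supplied by NTP, exposed for 18 h at 37 C to library compounds delivered in DMSO. Signal was luciferase luminescence developed with ONE-Glo at room temperature for 30 min.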
On the % scale 0 is the no-effect control and ±100 the full control effect.

Sequence of Thyrotropin receptor (Homo sapiens) (P16473 whole entry, looked up): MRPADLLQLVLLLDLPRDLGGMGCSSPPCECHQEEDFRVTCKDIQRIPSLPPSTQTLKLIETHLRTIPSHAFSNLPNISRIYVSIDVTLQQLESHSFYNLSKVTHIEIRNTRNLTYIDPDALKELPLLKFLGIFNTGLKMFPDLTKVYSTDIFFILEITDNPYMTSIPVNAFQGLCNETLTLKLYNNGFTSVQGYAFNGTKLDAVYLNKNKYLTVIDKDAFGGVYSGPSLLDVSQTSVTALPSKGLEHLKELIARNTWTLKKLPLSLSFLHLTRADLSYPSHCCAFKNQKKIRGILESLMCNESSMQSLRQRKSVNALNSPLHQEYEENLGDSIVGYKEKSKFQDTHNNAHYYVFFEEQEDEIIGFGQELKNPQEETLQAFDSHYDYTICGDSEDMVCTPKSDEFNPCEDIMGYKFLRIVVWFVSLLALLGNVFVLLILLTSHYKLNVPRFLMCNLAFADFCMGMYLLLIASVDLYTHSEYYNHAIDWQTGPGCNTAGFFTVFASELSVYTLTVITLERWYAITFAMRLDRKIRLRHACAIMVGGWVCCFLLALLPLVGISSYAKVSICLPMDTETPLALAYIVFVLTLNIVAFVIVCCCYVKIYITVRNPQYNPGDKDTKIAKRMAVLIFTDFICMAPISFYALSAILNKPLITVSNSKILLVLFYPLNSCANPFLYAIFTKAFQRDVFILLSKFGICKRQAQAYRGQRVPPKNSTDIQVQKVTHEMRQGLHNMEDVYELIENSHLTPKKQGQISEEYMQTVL
Sequence of Nuclear receptor subfamily 1 group I member 3 (Homo sapiens) (Q14994 whole entry, looked up): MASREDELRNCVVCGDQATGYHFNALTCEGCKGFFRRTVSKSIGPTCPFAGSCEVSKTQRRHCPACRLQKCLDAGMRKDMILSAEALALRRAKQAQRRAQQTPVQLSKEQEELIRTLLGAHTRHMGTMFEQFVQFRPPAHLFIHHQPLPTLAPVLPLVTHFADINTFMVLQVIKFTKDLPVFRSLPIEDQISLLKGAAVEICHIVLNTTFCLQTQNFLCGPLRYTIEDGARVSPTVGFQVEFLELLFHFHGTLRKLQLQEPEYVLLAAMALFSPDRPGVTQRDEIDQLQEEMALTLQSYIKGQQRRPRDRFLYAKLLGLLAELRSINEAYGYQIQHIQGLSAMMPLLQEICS
Sequence of Luciferin 4-monooxygenase (Photinus pyralis) (P08659 whole entry, looked up): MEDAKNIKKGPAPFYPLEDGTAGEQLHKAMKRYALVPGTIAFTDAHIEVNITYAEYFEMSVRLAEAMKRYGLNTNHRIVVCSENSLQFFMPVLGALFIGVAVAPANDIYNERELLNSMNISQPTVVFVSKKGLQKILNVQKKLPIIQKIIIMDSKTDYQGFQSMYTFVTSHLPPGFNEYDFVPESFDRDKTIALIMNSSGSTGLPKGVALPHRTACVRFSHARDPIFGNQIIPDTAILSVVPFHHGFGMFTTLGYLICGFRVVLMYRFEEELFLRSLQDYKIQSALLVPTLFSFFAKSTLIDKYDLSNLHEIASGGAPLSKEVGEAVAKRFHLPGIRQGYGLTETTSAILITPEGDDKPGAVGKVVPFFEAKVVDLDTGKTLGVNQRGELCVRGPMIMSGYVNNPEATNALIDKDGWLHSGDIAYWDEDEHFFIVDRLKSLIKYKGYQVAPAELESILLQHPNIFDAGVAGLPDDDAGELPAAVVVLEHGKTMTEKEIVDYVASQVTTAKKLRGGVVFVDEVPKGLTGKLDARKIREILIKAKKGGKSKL

CC(C)CCCCCCOC(=O)C1CCCCC1C(=O)OCCCCCCC(C)C (stereo not given)
inactive: outcome [1] | outcome [2] | Potency [3] | Potency [4] | Potency [5] | outcome [6] | Potency [7] | outcome [8] | outcome [9] | outcome [10] | outcome [11] | outcome [12] | Potency [13]

Nc1c(NC/C=C\COc2cc(CN3CCCCC3)ccn2)c(=O)c1=O
inactive: activity change, negative = cytotoxicity [1] 0.401% [at 15.8 µM] | activity change, negative = cytotoxicity [2] 3.28% [at 19 µM] | activity, negative = inhibition [3] -5.94% [at 19 µM] | Potency [4] | viability change, negative = cytotoxic [14] -12.4% [at 19 µM] | activity change, negative = inhibition [5] 10.6% [at 23.6 µM] | activity, negative = inhibition [15] 4.07% [at 19 µM] | activation [16] 4% [at 19 µM] | activation [9] 2.1% [at 19 µM] | activity change, negative = cytotoxicity [10] 1.18% [at 15.8 µM] | activation (H2AX phosphorylation) [11] -1.81% [at 31.6 µM] | activation [12] 0.659% [at 15.8 µM] | activity change, negative = cytotoxicity [13] 2.48% [at 31.6 µM]

C=C(C)C(=O)OC
inactive: outcome [1] | outcome [2] | Potency [3] | Potency [4] | Potency [14] | outcome [6] | Potency [7] | Potency [15] | Potency [16] | outcome [8] | Potency [17] | outcome [18] | outcome [9] | outcome [10] | outcome [11] | outcome [12] | Potency [13] | Potency [19]

CC(C)(c1ccc(Oc2ccc3c(c2)C(=O)OC3=O)cc1)c1ccc(Oc2ccc3c(c2)C(=O)OC3=O)cc1
inactive: outcome [2] | Potency [3] | Potency [4] | Potency [14] | outcome [6] | Potency [7] | Potency [15] | Potency [16] | outcome [8] | outcome [18] | outcome [9] | outcome [10] | outcome [11] | outcome [12] | Potency [19]

C[C@H](CCC(=O)O)[C@H]1CC[C@H]2[C@@H]3[C@H](O)C[C@@H]4C[C@H](O)CC[C@]4(C)[C@H]3C[C@H](O)[C@]12C
inactive: outcome [2] | Potency [3] | Potency [4] | Potency [14] | outcome [6] | Potency [7] | outcome [8] | outcome [9] | outcome [10] | outcome [11] | outcome [12] | Potency [13]

CCN(Cc1cccc(S(=O)(=O)O)c1)c1ccccc1
inactive: outcome [2] | Potency [3] | Potency [4] | outcome [6] | Potency [7] | Potency [15] | Potency [16] | outcome [8] | outcome [9] | outcome [10] | outcome [11] | outcome [12] | Potency [13]

CN(C)CCCNCCC#N
inactive: outcome [1] | Potency [3] | Potency [4] | Potency [14] | outcome [6] | Potency [7] | Potency [15] | Potency [16] | outcome [8] | outcome [10] | outcome [11] | outcome [12] | Potency [13]

O=C1OC(=O)c2cc(Oc3ccc4c(c3)C(=O)OC4=O)ccc21
inactive: outcome [1] | outcome [2] | Potency [3] | Potency [4] | Potency [14] | Potency [5] | Potency [7] | outcome [8] | outcome [9] | outcome [10] | outcome [11] | outcome [12] | Potency [13]

CCC(=O)OCCC(C)CCC=C(C)C (stereo not given)
inactive: outcome [1] | outcome [2] | Potency [3] | Potency [4] | Potency [5] | outcome [6] | Potency [7] | Potency [15] | Potency [16] | outcome [10] | outcome [11] | outcome [12] | Potency [13]

Cc1c(C(C)C)c(=O)n(-c2ccccc2)n1C
inactive: outcome [1] | outcome [2] | Potency [3] | Potency [4] | Potency [14] | Potency [5] | Potency [7] | Potency [15] | outcome [18] | outcome [10] | outcome [12] | Potency [19]
